Species: Mus musculus
Test: Confirmation Concentration-Response Assay for Epigenetic Modulators.
Assay type: functional; call rule not given here

Potency, active:
CC(C)C(=O)NC(c1ccco1)c1cc(Cl)c2cccnc2c1O (centres undefined) 341 µM, CC(C)C(=O)NC(c1ccc(Cl)cc1Cl)c1ccc2cccnc2c1O (centres undefined) 73.2 µM, COc1cccc(C(=O)NC(c2ccco2)c2cc(Cl)c3cccnc3c2O)c1 (centres undefined) 77.1 µM, COc1ccc(C)cc1/N=N/c1ccc(O)c2ncccc12 77.1 µM

From ChEMBL document CHEMBL1201862, “PubChem BioAssay data set” (2004)
